Measured values taken from ChEMBL document CHEMBL2218924, “A broad activity screen in support of a chemogenomic map for kinase signalling research and drug discovery” (Biochem J, 2013).

Key:
[1] = target: T1, Ephrin type-B receptor 2 (Homo sapiens) (UniProt P29323); conditions: at 1 µM
T1 sequence (whole entry): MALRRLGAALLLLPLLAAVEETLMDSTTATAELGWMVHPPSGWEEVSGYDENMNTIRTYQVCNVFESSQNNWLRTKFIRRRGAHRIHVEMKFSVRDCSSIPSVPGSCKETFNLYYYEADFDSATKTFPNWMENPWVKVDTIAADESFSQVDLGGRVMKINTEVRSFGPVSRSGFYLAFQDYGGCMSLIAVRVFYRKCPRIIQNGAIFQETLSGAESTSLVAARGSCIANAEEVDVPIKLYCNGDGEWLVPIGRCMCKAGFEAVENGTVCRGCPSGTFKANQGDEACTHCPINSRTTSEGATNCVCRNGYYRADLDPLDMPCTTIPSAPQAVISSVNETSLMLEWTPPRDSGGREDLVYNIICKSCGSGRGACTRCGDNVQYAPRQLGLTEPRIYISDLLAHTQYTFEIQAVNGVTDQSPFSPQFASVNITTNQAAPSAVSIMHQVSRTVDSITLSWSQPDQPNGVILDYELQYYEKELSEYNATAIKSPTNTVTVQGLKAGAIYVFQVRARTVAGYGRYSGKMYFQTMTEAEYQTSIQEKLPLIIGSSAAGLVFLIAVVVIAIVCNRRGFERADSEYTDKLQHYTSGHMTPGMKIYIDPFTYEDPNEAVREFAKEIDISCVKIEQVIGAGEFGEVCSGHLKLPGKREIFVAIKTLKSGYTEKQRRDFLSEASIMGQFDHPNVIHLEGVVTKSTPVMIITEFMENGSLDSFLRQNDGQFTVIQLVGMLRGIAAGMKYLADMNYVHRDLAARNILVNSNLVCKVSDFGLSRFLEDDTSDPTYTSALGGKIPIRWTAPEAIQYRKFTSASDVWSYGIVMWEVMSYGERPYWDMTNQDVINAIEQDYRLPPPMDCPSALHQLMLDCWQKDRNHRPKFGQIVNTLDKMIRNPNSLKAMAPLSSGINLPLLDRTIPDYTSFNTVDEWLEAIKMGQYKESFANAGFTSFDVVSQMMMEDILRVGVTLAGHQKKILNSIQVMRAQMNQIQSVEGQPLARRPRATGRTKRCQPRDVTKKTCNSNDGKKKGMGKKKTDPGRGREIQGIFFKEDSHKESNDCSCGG

[2] = target: T1, Ephrin type-B receptor 2 (Homo sapiens); conditions: at 10 µM
[3] = target: T2, Ephrin type-B receptor 3 (Homo sapiens) (UniProt P54753); conditions: at 1 µM
T2 sequence (whole entry): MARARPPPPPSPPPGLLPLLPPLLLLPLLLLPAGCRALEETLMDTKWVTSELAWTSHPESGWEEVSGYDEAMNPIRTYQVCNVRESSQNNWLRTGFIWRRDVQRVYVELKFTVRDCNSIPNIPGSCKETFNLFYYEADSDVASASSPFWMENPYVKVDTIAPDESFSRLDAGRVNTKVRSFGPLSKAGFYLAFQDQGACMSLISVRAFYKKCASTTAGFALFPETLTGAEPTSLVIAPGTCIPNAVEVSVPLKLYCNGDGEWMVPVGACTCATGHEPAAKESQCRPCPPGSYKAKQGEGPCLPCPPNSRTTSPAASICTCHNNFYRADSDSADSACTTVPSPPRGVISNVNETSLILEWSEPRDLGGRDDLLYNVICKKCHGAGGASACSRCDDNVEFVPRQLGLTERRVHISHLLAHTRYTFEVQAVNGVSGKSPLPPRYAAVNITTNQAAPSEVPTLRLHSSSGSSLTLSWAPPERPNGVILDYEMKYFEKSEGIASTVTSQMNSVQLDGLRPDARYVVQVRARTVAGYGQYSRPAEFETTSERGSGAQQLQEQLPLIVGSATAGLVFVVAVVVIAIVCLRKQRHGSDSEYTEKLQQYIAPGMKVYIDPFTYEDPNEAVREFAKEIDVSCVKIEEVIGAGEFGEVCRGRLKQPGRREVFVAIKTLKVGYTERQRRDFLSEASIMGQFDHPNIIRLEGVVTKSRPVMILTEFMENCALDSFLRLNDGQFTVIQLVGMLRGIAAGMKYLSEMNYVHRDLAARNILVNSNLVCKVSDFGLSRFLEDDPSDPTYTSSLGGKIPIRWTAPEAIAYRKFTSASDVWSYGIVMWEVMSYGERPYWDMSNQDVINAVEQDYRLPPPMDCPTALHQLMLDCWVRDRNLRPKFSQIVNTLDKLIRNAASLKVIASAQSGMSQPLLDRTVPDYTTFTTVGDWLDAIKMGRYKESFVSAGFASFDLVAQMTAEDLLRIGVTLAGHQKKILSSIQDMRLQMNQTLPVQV

[4] = target: T2, Ephrin type-B receptor 3 (Homo sapiens); conditions: at 10 µM
[5] = target: T3, Ephrin type-B receptor 4 (Homo sapiens) (UniProt P54760); conditions: at 1 µM
T3 sequence (whole entry): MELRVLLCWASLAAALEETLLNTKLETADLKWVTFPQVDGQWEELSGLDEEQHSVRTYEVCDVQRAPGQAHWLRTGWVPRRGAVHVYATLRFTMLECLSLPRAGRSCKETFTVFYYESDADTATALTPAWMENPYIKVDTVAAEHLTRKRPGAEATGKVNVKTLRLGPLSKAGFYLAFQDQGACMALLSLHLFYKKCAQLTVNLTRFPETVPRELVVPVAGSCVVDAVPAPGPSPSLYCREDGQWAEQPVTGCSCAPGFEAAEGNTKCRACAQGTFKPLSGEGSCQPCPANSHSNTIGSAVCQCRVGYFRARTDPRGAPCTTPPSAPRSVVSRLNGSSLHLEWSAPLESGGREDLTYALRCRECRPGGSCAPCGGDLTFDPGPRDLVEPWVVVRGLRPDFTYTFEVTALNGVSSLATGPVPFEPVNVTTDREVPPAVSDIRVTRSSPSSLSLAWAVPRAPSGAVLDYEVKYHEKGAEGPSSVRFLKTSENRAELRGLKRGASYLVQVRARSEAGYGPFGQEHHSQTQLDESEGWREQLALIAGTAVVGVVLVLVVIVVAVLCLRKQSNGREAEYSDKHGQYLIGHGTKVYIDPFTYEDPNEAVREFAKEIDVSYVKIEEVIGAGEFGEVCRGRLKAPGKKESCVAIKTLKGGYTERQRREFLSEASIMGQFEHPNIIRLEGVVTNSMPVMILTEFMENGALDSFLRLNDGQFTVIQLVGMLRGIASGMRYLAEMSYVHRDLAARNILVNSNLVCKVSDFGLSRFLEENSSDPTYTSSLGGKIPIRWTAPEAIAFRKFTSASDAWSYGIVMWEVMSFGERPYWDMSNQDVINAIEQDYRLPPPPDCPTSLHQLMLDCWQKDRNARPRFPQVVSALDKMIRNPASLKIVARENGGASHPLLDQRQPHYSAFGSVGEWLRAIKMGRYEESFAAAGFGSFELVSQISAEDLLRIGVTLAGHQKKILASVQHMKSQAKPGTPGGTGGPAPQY

[6] = target: T3, Ephrin type-B receptor 4 (Homo sapiens); conditions: at 10 µM
[7] = target: Receptor tyrosine-protein kinase erbB-4 (Homo sapiens) (UniProt Q15303); conditions: at 1 µM
[8] = target: Focal adhesion kinase 1 (Homo sapiens) (UniProt Q05397); conditions: at 1 µM
[9] = target: Focal adhesion kinase 1 (Homo sapiens) (UniProt Q05397); conditions: at 10 µM
[10] = target: Fibroblast growth factor receptor 1 (Homo sapiens) (UniProt P11362); conditions: at 1 µM
[11] = target: Fibroblast growth factor receptor 1 (Homo sapiens) (UniProt P11362); conditions: at 10 µM
[12] = target: Fibroblast growth factor receptor 2 (Homo sapiens) (UniProt P21802); conditions: at 1 µM
[13] = target: Fibroblast growth factor receptor 2 (Homo sapiens) (UniProt P21802); conditions: at 10 µM
[14] = target: Fibroblast growth factor receptor 3 (Homo sapiens) (UniProt P22607); conditions: at 1 µM
[15] = target: Fibroblast growth factor receptor 3 (Homo sapiens) (UniProt P22607); conditions: at 10 µM
[16] = target: Fibroblast growth factor receptor 4 (Homo sapiens) (UniProt P22455); conditions: at 1 µM
[17] = target: Fibroblast growth factor receptor 4 (Homo sapiens) (UniProt P22455); conditions: at 10 µM
[18] = target: Tyrosine-protein kinase Fer (Homo sapiens) (UniProt P16591); conditions: at 1 µM
[19] = target: Receptor tyrosine-protein kinase erbB-4 (Homo sapiens) (UniProt Q15303); conditions: at 10 µM
[20] = target: T4, Ephrin type-B receptor 1 (Homo sapiens) (UniProt P54762); conditions: at 10 µM
T4 sequence (whole entry): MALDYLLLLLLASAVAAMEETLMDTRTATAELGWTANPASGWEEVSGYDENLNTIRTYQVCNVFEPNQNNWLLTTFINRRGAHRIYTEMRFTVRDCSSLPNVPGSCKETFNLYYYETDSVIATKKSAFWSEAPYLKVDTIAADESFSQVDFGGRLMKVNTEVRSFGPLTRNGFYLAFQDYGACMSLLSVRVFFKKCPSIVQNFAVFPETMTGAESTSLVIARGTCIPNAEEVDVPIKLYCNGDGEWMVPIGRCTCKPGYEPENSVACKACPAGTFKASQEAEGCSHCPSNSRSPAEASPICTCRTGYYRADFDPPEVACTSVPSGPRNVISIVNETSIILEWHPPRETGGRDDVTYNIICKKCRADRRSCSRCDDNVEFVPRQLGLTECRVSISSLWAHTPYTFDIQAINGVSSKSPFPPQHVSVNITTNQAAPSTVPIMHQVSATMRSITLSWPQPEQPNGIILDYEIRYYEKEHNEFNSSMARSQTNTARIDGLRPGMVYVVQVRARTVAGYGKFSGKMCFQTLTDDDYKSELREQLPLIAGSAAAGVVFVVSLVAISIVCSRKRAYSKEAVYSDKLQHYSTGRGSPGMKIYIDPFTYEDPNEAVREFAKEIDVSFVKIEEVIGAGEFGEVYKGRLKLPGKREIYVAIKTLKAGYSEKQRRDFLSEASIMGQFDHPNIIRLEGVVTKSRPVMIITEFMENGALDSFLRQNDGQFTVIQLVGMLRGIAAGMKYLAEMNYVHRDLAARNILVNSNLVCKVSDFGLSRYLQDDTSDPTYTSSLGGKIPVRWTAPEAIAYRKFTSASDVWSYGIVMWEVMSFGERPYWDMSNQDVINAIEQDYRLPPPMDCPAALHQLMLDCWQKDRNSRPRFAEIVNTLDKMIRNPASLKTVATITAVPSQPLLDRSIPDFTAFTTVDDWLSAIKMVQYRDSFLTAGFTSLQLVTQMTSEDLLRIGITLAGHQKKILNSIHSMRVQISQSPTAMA

Fibroblast growth factor receptor 2 (Homo sapiens), sequence (P21802 22-821 limits assumed): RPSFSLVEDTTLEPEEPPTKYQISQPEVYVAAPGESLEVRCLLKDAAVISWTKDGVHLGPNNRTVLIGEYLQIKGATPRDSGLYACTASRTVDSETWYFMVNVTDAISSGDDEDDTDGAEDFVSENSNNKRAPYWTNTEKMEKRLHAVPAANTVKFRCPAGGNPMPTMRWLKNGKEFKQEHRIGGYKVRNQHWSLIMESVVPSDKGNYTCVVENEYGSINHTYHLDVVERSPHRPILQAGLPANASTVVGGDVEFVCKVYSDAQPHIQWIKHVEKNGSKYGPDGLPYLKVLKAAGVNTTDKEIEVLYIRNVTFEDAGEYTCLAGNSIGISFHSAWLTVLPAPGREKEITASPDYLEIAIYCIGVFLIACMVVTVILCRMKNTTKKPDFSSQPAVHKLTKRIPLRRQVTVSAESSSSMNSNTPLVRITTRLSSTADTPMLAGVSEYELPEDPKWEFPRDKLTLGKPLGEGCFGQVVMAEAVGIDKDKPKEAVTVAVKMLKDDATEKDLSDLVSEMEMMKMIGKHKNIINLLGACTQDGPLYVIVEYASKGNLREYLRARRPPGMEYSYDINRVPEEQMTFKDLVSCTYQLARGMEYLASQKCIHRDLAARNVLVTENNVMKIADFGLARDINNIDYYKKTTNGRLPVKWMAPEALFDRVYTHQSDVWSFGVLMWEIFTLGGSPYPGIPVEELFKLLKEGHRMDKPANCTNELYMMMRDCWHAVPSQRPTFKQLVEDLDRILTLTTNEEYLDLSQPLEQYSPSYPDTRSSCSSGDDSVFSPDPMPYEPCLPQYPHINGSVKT
Fibroblast growth factor receptor 4 (Homo sapiens), sequence (P22455 22-802 limits assumed): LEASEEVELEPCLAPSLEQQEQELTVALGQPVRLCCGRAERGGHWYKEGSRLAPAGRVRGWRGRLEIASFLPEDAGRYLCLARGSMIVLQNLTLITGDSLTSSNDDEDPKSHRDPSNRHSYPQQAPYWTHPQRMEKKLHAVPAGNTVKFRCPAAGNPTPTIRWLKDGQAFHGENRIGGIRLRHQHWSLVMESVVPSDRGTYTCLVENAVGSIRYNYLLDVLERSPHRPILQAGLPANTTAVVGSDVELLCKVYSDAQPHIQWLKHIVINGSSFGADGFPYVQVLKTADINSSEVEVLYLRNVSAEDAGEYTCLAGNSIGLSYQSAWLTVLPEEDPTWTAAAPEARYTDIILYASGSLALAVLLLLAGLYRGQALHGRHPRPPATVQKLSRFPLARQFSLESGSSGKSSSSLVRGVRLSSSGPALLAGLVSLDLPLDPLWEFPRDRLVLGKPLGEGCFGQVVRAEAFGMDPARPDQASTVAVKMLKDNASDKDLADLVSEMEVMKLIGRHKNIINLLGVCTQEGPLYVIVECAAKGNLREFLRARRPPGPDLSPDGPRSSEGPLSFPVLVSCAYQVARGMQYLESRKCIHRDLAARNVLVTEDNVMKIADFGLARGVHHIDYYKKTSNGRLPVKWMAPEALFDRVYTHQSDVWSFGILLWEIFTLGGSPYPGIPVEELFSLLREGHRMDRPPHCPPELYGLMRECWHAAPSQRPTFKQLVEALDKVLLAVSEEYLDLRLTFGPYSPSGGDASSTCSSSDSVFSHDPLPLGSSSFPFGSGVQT
Focal adhesion kinase 1 (Homo sapiens), sequence (Q05397 2-1052 limits assumed): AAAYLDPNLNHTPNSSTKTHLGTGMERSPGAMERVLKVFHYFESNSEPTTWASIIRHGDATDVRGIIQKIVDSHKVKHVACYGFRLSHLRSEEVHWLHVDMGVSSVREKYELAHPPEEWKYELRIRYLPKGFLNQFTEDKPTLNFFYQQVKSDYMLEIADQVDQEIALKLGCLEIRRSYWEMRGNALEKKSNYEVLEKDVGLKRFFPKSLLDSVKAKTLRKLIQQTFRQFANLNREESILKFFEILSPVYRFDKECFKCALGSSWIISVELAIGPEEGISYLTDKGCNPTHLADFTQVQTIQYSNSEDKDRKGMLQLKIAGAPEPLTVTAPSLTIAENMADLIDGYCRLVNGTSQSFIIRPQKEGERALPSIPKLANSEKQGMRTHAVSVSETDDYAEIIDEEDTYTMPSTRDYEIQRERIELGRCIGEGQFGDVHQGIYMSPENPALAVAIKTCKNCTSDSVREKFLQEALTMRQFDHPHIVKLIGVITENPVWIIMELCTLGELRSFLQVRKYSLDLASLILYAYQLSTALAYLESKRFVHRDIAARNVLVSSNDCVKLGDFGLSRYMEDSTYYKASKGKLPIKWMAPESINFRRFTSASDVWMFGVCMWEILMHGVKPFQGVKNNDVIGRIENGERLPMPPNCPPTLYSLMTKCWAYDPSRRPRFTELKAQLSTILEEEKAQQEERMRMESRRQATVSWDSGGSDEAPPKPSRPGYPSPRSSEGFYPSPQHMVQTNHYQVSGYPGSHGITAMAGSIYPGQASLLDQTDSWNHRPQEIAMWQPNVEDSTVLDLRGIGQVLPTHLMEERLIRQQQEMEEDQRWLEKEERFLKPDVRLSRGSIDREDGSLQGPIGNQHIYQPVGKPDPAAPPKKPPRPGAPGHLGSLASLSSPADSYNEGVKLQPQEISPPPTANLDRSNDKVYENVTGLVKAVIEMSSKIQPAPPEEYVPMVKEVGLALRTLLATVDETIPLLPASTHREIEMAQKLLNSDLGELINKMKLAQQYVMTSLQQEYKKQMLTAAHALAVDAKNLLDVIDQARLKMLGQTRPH
Fibroblast growth factor receptor 1 (Homo sapiens), sequence (P11362 22-822 limits assumed): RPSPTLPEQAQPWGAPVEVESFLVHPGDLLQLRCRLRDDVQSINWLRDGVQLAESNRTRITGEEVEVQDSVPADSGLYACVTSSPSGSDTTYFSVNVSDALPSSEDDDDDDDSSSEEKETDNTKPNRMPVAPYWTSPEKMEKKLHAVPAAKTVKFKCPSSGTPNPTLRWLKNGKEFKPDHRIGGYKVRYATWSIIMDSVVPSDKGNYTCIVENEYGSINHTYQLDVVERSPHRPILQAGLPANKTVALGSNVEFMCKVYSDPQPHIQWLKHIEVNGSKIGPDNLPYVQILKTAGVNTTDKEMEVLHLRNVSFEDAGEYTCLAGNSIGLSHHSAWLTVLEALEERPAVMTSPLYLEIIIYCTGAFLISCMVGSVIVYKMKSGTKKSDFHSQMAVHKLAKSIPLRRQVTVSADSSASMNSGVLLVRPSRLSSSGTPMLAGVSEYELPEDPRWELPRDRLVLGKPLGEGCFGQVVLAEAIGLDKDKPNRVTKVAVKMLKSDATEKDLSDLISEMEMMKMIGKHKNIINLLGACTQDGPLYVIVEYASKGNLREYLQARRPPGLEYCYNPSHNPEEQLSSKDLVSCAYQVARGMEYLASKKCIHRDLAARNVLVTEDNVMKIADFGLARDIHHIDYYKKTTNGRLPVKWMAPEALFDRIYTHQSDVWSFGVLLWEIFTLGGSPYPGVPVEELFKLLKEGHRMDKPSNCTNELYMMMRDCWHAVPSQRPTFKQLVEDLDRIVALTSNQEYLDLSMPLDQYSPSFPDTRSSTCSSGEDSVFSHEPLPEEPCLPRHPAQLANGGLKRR
Fibroblast growth factor receptor 3 (Homo sapiens), sequence (P22607 23-806 limits assumed): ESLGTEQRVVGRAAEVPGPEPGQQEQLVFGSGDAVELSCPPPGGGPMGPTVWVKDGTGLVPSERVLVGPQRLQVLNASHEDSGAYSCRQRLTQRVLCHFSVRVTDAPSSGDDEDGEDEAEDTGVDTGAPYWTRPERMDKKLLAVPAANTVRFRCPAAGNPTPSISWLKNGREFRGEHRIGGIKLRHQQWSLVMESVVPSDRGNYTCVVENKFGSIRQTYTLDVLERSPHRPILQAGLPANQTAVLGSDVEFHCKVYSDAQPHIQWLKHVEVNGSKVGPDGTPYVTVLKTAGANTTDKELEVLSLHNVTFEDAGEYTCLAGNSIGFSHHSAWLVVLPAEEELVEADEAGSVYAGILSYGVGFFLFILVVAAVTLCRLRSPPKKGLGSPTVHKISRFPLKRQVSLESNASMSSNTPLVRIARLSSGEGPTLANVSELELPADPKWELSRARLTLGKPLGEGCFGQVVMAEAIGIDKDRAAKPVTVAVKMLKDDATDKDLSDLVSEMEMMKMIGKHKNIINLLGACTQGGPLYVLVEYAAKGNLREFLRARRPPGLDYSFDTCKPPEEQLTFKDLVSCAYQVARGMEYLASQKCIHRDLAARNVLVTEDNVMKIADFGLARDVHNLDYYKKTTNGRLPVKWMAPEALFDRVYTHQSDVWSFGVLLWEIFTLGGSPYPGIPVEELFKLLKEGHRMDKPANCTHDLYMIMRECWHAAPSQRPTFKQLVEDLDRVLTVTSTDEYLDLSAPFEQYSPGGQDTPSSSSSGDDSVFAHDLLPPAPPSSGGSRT
Tyrosine-protein kinase Fer (Homo sapiens), sequence (P16591 whole entry, looked up): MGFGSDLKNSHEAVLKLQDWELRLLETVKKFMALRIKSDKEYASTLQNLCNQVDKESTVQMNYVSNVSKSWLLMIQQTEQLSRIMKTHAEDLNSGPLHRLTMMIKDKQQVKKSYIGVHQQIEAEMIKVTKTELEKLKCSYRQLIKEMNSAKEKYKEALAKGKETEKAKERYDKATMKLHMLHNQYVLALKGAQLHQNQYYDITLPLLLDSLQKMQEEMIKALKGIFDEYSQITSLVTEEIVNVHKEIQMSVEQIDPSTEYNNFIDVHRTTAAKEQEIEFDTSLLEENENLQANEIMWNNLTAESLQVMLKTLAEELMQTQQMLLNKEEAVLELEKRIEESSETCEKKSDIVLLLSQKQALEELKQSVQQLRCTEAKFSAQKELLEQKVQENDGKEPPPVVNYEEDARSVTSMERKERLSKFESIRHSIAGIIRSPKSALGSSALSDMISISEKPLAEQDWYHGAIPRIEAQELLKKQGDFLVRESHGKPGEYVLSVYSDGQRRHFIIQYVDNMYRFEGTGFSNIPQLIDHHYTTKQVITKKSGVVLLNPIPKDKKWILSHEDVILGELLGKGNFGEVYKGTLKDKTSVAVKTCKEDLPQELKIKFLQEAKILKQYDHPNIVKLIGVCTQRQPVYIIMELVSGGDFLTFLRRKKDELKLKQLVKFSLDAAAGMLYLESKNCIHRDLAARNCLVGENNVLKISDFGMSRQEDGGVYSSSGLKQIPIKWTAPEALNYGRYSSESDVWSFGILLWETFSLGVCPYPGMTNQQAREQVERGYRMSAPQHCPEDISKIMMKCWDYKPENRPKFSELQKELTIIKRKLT

Row | Structure (SMILES) | residual activity [1] [%] | residual activity [2] [%] | residual activity [3] | residual activity [4] [%] | residual activity [5] [%] | residual activity [6] [%] | residual activity [7] [%] | residual activity [8] [%] | residual activity [9] [%] | residual activity [10] [%] | residual activity [11] [%] | residual activity [12] [%] | residual activity [13] [%] | residual activity [14] [%] | residual activity [15] [%] | residual activity [16] [%] | residual activity [17] [%] | residual activity [18] [%] | residual activity [19] [%] | residual activity [20] [%]
1 | CO[C@@H]1[C@H](N(C)C(=O)c2ccccc2)C[C@H]2O[C@]1(C)n1c3ccccc3c3c4c(c5c6ccccc6n2c5c31)C(=O)NC4 | 111 | 222 | 119% (inactive) | 130 | 107 | 372 | 67 | 90 | 37 | 5 | -4 | 21 | 7 | 34 | 19 | 71 | 41 | 26 |  | 
2 | N#CC(C#N)=C(N)/C(C#N)=C/c1ccc(O)cc1 |  |  |  |  | 116 | 119 | 95 | 132 | 97 | 100 | 75 |  |  | 99 |  | 135 |  |  | 76 | 
3 | Nc1n[nH]c2nnc(-c3c(-c4ccccc4)nn4ccccc34)cc12 | 117 | 110 | 101% (inactive) | 104 | 83 | 67 | 81 | 96 | 83 | 110 | 61 | 98 | 83 |  | 102 | 101 | 94 | 95 | 57 | 87
4 | COc1cc2ncnc(Nc3ccc(Oc4ccccc4)cc3)c2cc1OC | 115 | 109 | 120% (inactive) | 93 | 106 | 138 | -3 | 72 | 71 |  | 48 | 65 | 33 | 78 | 54 | 121 | 109 | 110 | -5 | 107
5 | CC(C)n1cnc2/c(=N/c3cccc(Cl)c3)nc(NCCO)[nH]c21 | 102 | 35 | 108% (inactive) |  | 67 | 22 | 94 | 46 | 11 | 87 | 19 | 101 | 37 | 106 | 59 | 114 | 110 |  | 107 | 20
6 | CC(=O)O/N=C1\C(=C2\C(=O)Nc3cc(Br)ccc32)Nc2ccccc21 | 103 | 60 | 107% (inactive) | 107 | 71 | 65 | 96 | 95 | 59 | 17 | 0 | 73 | 18 | 84 | 22 |  | 69 | 94 | 90 | 47
7 | O=C1Nc2ccccc2/C1=C1/Nc2ccccc2/C1=N\OCCC(O)CO (stereo not given) | 82 | 12 | 117% (inactive) | 112 | 49 | 4 | 107 | 16 | 1 | 2 | -1 | 20 | 2 | 22 | 23 |  |  | 37 | 105 | 8
8 | Cn1nc2c3c(cccc31)C(=O)c1ccccc1-2 | 108 | 109 | 104% (inactive) |  | 87 | 83 | 93 | 95 | 65 | 110 | 66 | 103 | 76 | 112 | 77 | 90 | 88 | 87 | 90 | 77
